# An excerpt weighted towards active compounds, which were near 21% of everything screened.
# CHX counter: affects cycloheximide protein synthesis inhibition readout, counter-screen; cell reporter, cycloheximide protein synthesis inhibition counterscreen; max response, %; 300,000 tested, 12% active; AID 2314; in the data active means max response mostly above about 13%, no sharp cut-off; inactive means mostly below about 14%; further: read at 38.3 µM for the half of the compounds with a filed dose; 0% is about no effect
# Pf growth 96h: P. falciparum growth inhibition at 96 hour, primary screen for plastid delayed-death inhibitors; P. falciparum luciferase reporter growth, 96 h; Potency, µM (titrated, usually from 28.7 µM), without a hit: at the highest dose activity change, negative = inhibition, actives largely listed as inhibitors; 320,000 tested, 6.9% active; AID 504834; further: potency means the concentration at half of the fitted maximal effect; on the % scale 0 is the no-effect control and ±100 the full control effect
#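 Cell-based qHTS: luciferase-tagged P. falciparum in erythrocytes (2% hematocrit, 0.05% parasitemia final) incubated with compounds for 96 hours, 37 C, 5% CO2; luciferase detection reagent then added and luminescence measured.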
# Shiga inhibitor: blocks Shiga toxin action in Vero cells; Vero cells, Shiga toxin protein synthesis inhibition reporter; inhibition, % at 38.7 µM; 290,000 tested, 9.2% active; in the data active means inhibition mostly above about 28%, no sharp cut-off; inactive means mostly below about 43%; further: 0% is about no effect
# Pf growth 48h: P. falciparum growth inhibition at 48 hours (one generation); Potency, µM (series often up to 28.7 µM), for the others: top-dose activity change, negative = inhibition, usual class: inhibitors; P. falciparum luciferase growth in erythrocytes, 48 h; AID 504832; 310,000 tested, 5.9% active; further: potency means the concentration at half of the fitted maximal effect; on the % scale 0 is the no-effect control and ±100 the full control effect
#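 Firefly luciferase activity from engineered P. falciparum reports growth; inhibitors lower the luminescent signal. Cultures contained 2% hematocrit erythrocytes at 0.1% final parasitemia.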
# Active calls of the source: *; i = inactive; ? = inconclusive; nt = no result shown; [ ] = remark or other dose. Unless noted, the call rests on the fitted dose curve; in most records, active means well fitted inhibition curve with a large enough effect; inconclusive means small, poorly fitted or top-dose-only effect, or another doubt; inactive means no such curve, though single readings can be large or run the other way.
SMILES,CHX counter,Pf growth 96h,Shiga inhibitor,Pf growth 48h
C/C=C/c1ccc2c(c1)OCO2,nt,71%,nt,31%
CCN(CC)c1ccc2c(C)c(-c3ccc(N)cc3)c(=O)oc2c1,27*,?,34*,?
COc1ccc(-c2[nH]ncc2CN(CCO)CC23CC4CC(CC(C4)C2)C3)c(OC)c1,-2,?,-4,?
COc1ccccc1Oc1ccc2c(c1)C(=O)N(c1ccc(C)cc1)C2=O,1,45%,-9,0%
CCN1C(=O)[C@@H]2[C@@H](c3ccc(-c4ccc(Cl)c(Cl)c4)c(OC)c3)N3CCC[C@@]3(C(=O)OC)[C@@H]2C1=O,nt,0.83µM*,nt,5.2µM*
CSCc1ccc(C(=O)N2CCC(CCC(=O)N(C)Cc3ccccc3)CC2)o1,-1,?,-5,-15%
COc1cc(C(=O)Nc2cccc(S(=O)(=O)N3CCCC3)c2)cc(OC)c1C,6,?,10,?
CC(C)ON(C(C(=O)NO)C(C)C)S(=O)(=O)c1ccc(-c2ccccc2)cc1 (configuration not stated),-4,nt,33,nt
Fc1ccc(-c2ccc(CNCc3ccccn3)o2)cc1,25*,-17%,nt,47%
O=C(NCC1CCCO1)c1ccc(Br)c(S(=O)(=O)N2CCOCC2)c1 (configuration not stated),nt,1.3µM*,nt,?
Cc1ccc(C)c(NC(=O)CN(C)C(=O)c2ccc(-c3cccc(C(F)(F)F)c3)o2)c1,nt,1.3µM*,nt,1.9µM*
COc1ccccc1NC(=O)Nc1nc(CC(=O)NCc2ccccn2)cs1,nt,12%,nt,-2%
CCOC(=O)c1cn(CC)c2cc(Cl)c([N+](=O)[O-])cc2c1=O,-3,?,-10,13µM*
Cc1ccc(OCCN2CCCC2)cc1,-1,-3%,32,-15%
CCOC(=O)Cc1csc(NC(=O)/C=C\c2ccccc2)n1,32*,?,53*,178%
COc1cccc(-c2cccc(NC(=O)C3CCN(C4CCOCC4)CC3)c2)c1,1,-25%,6,-10%
Cc1ccc(C(=O)Nc2nc(-c3cccnc3)cs2)o1,22,63%,26,34%
O=C(NCc1cccc(Cl)c1)C1CCCN(c2ncnc3c2nc2n3CCCCC2)C1 (configuration not stated),-2,?,-4,?
O=C(NCc1ccc(F)cc1)C(c1ccccc1)N(CC1CCCO1)C(=O)Cn1nnc2ccccc21 (configuration not stated),-1,?,-4,8.3µM*
COC(=O)c1ccc(CNC(=O)c2cc3ccccc3oc2=O)cc1,1,9%,3,0%
CC(=O)c1cccc(OCC(=O)N2CCN(c3ccc(C(F)(F)F)cn3)CC2)c1,9,7.4µM*,12,-28%
COc1ccc(S(=O)(=O)N2CCCCC2)cc1NC(=O)Cc1sc(C)nc1-c1ccc(F)cc1,nt,?,nt,12µM*
COc1ccc(-c2c(C)c3cc(O)ccc3oc2=O)cc1OC,-4,?,-9,0%
COc1ccc2nc(SCC(=O)Nc3ccc4sc(C)nc4c3)c(C#N)cc2c1,1,?,-6,?
O=c1oc2ccccc2c2c1C1O[C@](c3ccsc3)(Cc3ccccc31)O2,5,?,i,1.7µM*
SMILES,CHX counter,Pf growth 96h,Shiga inhibitor,Pf growth 48h
Cc1ccc(NC(=O)CCc2c(C)nn(-c3ccc(N4CCOCC4)nn3)c2C)cc1F,41*,?,69*,2%
O=C(Nc1cccc2ccccc12)c1cccc(F)c1,7,-3%,28,42%
CCOc1ccc(NC(=S)Nc2cc(-c3ccccc3)[nH]n2)cc1,13,?,4,?
Cc1ccccc1OCCC(=O)Nc1ccccc1C(=O)NC1CC1,nt,8%,nt,?
COc1ccc(NC(=O)O/N=C/c2ccncc2)cc1,15,140%,43*,1%
CC(NS(=O)(=O)c1ccc(Br)cc1)C(c1cccs1)N1CCN(C)CC1 (configuration not stated),-5,?,-4,-21%
CC(C)Nc1nc(Cl)nc(Nc2ccccc2)n1,39*,?,53*,60%
COc1ccccc1N1CCN(C(=O)c2ccc3c(Cl)c4c(nc3c2)CCCC4)CC1,-3,12µM*,-8,-3%
COc1ccc(NC(=O)O/N=C/c2ccc(Br)cc2)cc1,15,205%,37,25%
Cc1ccc(-c2cc(C(F)F)n3ncc(C(=O)NN4CCCCC4)c3n2)cc1,-1,23%,31,?
C1=C(c2c[nH]c3ccccc23)CCNC1,-1,6%,-3,9.3µM*
C=CCOc1cccc(C2C(C(=O)c3ccc(C)o3)=C(O)C(=O)N2CCN(C)C)c1 (configuration not stated),-2,3.7µM*,-8,-13%
Cc1ccc(Nc2nc3nonc3[nH]c2=O)cc1C,36*,5.2µM*,108*,46%
C/C(=N\Nc1nc(N2CCOCC2)nc(N2CCOCC2)n1)c1cccc([N+](=O)[O-])c1,-2,9%,-2,10µM*
CC(C)(C)c1ccc(C(=O)NC(=O)CSc2n[nH]c(N)n2)cc1,nt,61%,nt,14%
Cc1ccc(N)c(Cl)c1,-6,nt,-9,nt
C/C(=N\NC(=O)c1cccc(S(=O)(=O)Nc2ccccc2Cl)c1)c1ccc(-n2ccnc2)cc1,-2,nt,-20,1%
CC(=O)OCC(=O)[C@@]1(O)[C@H](OC(C)=O)C[C@H]2[C@@H]3CCC4=CC(=O)C=C[C@]4(C)[C@@]3(F)[C@@H](O)C[C@@]21C,-3,nt,12,nt
Cc1ccc(S(=O)(=O)C2(C(=O)Nc3ccc(Br)cc3)CC2)cc1,32*,-29%,46,-11%
CCOc1ccccc1NC(=O)CSc1nnc(-c2ccccn2)n1Cc1ccco1,6,3.7µM*,-6,?
COc1ccc(-c2cn(-c3ccccc3)c(=S)[nH]2)cc1OC,25*,-13%,75*,20%[0.00184 µM]
Cc1sc2ncnc(N3CCC(C(=O)NNC(=O)c4ccc(Cl)cc4)CC3)c2c1C,nt,?,nt,-6%
COc1cc(OC)cc(OCC(O)Cn2cnc(-c3ccccc3)c2)c1 (configuration not stated),1,1%,-8,13µM*
CC1CC(C)CN(C(=O)c2ccc(-c3ccc([N+](=O)[O-])cc3)o2)C1 (configuration not stated),nt,33%,nt,57%
Oc1ccccc1N=Nc1ccccc1O,94*,68%,194*,2.6µM*
COC(=O)C1=C(c2ccc(Cl)c(C(F)(F)F)c2)C[C@@H]2CC[C@H]1N2C(=O)NCC1CC1,nt,6.6µM*,nt,12µM*
CCc1ccccc1N(CC(=O)NC1CCCCC1)C(=O)CNC(=O)c1ccco1,-5,6%,-6,-21%
C=C1c2ccccc2NC(=O)N1c1ccc(OC)cc1,12*,16%,36,8%
CC(C)(C)c1ccc(/C=C/C(=O)c2ccc(NC3=NCCCS3)cc2)cc1,31*,?,78*,17µM*

# Screening data (PubChem)
